HPGD inh = HPGD (human) dehydrogenase inhibition; purified HPGD, NADH fluorescence kinetic, PGE2 substrate; Potency, µM, without a hit: at the highest dose activity change, negative = inhibition, actives largely listed as inhibitors; 150,000 compounds, 4.3% hits; P15428; also: % is scaled to controls: 0 for no effect and ±100 for the full control effect
Target sequence (P15428 whole entry, looked up): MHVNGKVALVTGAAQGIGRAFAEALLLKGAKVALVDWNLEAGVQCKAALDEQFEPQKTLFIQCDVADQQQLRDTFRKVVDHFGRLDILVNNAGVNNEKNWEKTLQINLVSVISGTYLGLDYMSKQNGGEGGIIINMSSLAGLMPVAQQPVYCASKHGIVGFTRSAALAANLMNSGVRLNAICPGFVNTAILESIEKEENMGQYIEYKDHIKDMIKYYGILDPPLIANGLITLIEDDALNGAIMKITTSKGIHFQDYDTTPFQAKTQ
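NADH formation kinetics: reaction with 30 uM PGE2 and 1 mM NAD+ (final), 20 nM enzyme, Tris-HCl pH 8 with Tween 20, after 15 min compound preincubation at room temperature. Fluorescence change, last versus first of five reads.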
HTT aggregate = mutant huntingtin aggregation inhibition. AID 1688. Potency, µM (titrated, usually from 46.1 µM), for inactives: at the top dose activity change, negative = inhibition, most hits filed as inhibitors. 220,000 compounds, 1.1% hits. PC12 HttQ103-GFP aggregates, Acumen cytometry, 40 h; active = well fitted curve in the direction sought with a large enough effect; inconclusive = small, poorly fitted or top-dose-only effect, or another doubt; inactive = no such curve, though single readings can be large; an effect the other way counts as inactive or inconclusive; also: % is scaled to controls: 0 for no effect and ±100 for the full control effect; nearly all actives have a fitted effect of over 60% in size
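Inducible Q103 Huntingtin exon 1–GFP PC12 line, 1500 cells/well in phenol red free DMEM with 5% equine and 5% calf serum. Tebufenozide 100 nM induced expression; compounds titrated; aggregates quantified by cytometry.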
ALDH1A1 inh = inhibitors of human aldehyde dehydrogenase 1A1; P00352; Purified ALDH1A1, NADH fluorescence, propionaldehyde substrate; Potency, µM (top dose mostly 75.3 µM), for the others: at the highest dose activity, negative = inhibition, most hits filed as inhibitors; 220,000 compounds, 7.3% hits; AID 1030;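 also: plate controls were no enzyme wells and a reference inhibitor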
Lamin A splicing = changes lamin A minigene splicing in HeLa cells | HeLa LMNA splicing GFP/RFP minigene ratio, 48 h | Potency, µM (doses to about 46.1 µM), without a hit: top-dose ratio change, negative = inhibition, hits mostly inhibitors | 200,000 compounds, 0.01% hits | AID 1487; active = well fitted inhibition curve with a large enough effect in the signal ratio, with a control signal flat, not every such curve was filed as active; inconclusive = small, poorly fitted or top-dose-only effect, or effect the other way, or a change in a side signal; the % refers to the signal ratio; also: % is scaled to controls: 0 for no effect and ±100 for the full control effect
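S3 HeLa stable clones carrying a lamin A-EGFP splicing minigene plus DsRed2 were seeded at 600 cells/well in Opti-MEM with 2% FBS, pin-dosed and incubated 48 h at 37°C. Acumen cytometry (488 nm) gave the GFP/RFP total-intensity ratio.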
KDM4E inh = JMJD2E (human) inhibition. JMJD2E catalytic domain, FDH-coupled NADH fluorescence (FDH is formaldehyde dehydrogenase). 230,000 compounds, 1.6% hits. AID 2147. Potency, µM (top dose mostly 57.1 µM), inactives show at the top dose activity change, negative = inhibition, actives largely listed as inhibitors;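 also: 0% = wells with enzyme and -100% = buffer wells without enzyme; nearly all actives have a fitted effect of over 50% in size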
HTT cytoprotect = protects HTT-Q103 PC12 cells, measured by ATP; PC12 HTT-Q103 induced, cytoprotection, ATP luminescence, 40 h; Potency, µM (series often up to 56.4 µM), for inactives: cytoprotection (ATP increase), hits mostly activators; 230,000 compounds, 0.14% hits; active = well fitted curve in the direction sought with a large enough effect; inconclusive = small, poorly fitted or top-dose-only effect, or another doubt; inactive = no such curve, though single readings can be large; an effect the other way counts as inactive or inconclusive; also: % of control where 0% means no effect; nearly all actives have a fitted effect of over 45% in size
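Quantitative HTS on tebufenozide-induced (100 nM) PC12 cells expressing HTTQ103 exon 1–GFP; compounds tested as a concentration series; survival measured via cellular ATP.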
* marks the source's active call; other numbers are inactive results; ? = inconclusive; · = no result shown; [ ] = dose if it differs, or a comment. Hits are enriched below; roughly 9.2% of the tested compounds scored in any of these assays. Unless noted, calls follow the shape of the dose curve; as a rule, active = well fitted inhibition curve with a large enough effect (not every such curve was filed as active); inconclusive = small, poorly fitted or top-dose-only effect, or another doubt; inactive = no such curve, though single readings can be large or run the other way. Potency is read from the fitted curve at half-maximal effect.

SMILES	HPGD inh	HTT aggregate	ALDH1A1 inh	Lamin A splicing	KDM4E inh	HTT cytoprotect
Cn1c(C(=O)N2CCCC2)cc2c(=O)n(C)c3ccccc3c21	22µM*	-8%	-2%	-5%	-17%	-25%
CCN(CC)S(=O)(=O)c1ccc(N2CCCC2)c(NC(=O)Cc2ccc(OC)cc2)c1	·	11%	1.1µM*	·	-17%	·
COc1ccccc1CNc1ccc([N+](=O)[O-])cc1C	·	9%[9.22 µM]	?	·	-10%	-4%[10 µM]
COCC1C2CC[C@H]3C(OCc4ccc(OC)cc4)OC[C@]4(C)[C@H]3C2=C(CN4C(=O)OC(C)(C)C)[C@H](C)C1COC (stereo not given in full)	?	·	?	·	-14%	-44%
COC(=O)c1ccc(CSc2nnc(Nc3ccccc3OC)s2)o1	-21%	-5%	25µM*	?	4%	-21%
CSc1ccc(S(=O)(=O)Nc2ccc(OCC(=O)N3CCOCC3)cc2)cc1	·	?	13µM*	16%[46 µM]	-36%	-56%
COCCSc1ccccc1C(=O)Nc1cc(C)on1	32µM*	-1%	?	4%	?	-3%
CC(C)NC(=O)N1CCCC2(CCN(C(=O)c3ccco3)CC2)C1	-5%	·	-3%	·	·	-15%
CC(C)c1ccc(S(=O)(=O)N2CCN(C(C)C(=O)Nc3ccccc3-c3ccccc3)CC2)cc1 (stereo not given)	-7%	-13%	2.8µM*	3%	-2%	-14%[10 µM]
CC(=O)N(c1cccc(C)c1)C1SC(=O)N(c2ccccc2)C1=O (stereo not given)	·	9%	8.9µM*	4%	4%	-3%
O=C1CC(c2ccco2)CC(O)=C1C=Nc1cc(Cl)ccc1O (stereo not given)	8.9µM*	25%	?	?	28µM*	-8%
C=CCn1c(O)c(N=NC(=S)Nc2cccc(OC)c2)c2ccccc21	-21%	?	?	?	-4%	·
CCc1nc(SCC(=O)N2CCC(C)CC2)c2c(=O)n(C)c(=O)n(C)c2n1	-10%	-25%	11µM*	1%	9%	-11%
CN(C)c1ncc2nc(CCc3ccccc3)c(=O)n(C[C@H]3CCCO3)c2n1	?	·	?	·	·	4%
CCOC(=O)N1CCC(NC(=O)C2CCN(C(=O)c3cc4oc(C)cc4n3Cc3c(F)cccc3Cl)CC2)CC1	·	12%[9.22 µM]	20µM*	·	4%	12%
Cc1ccc(S(=O)(=O)N2CCOCC2)cc1NC(=O)COC(=O)c1cc(=O)c2ccccc2o1	-3%	28%	2%	-10%	-19%	13%[10 µM]
COc1ccc(-c2cc(=O)c3c(O)cc(O[C@H]4OC(COC5OC(C)C(O)C(O)[C@H]5O)C(O)C(O)C4O)cc3o2)cc1O (stereo not given in full)	-19%	18%	?	·	?	?
COc1ccccc1CNC(=O)CN1C(=O)CCc2cc(S(=O)(=O)N3CCCCC3)ccc21	·	·	·	-11%[46 µM]	·	·
Nc1cc(Cl)ccc1N1CCCCCC1	·	?	18µM*	?	?	-7%[10 µM]
O=Cc1ccc(-c2ccccc2C(=O)O)o1	·	17%[9.22 µM]	-10%	?	?	26%[10 µM]
O=c1ccc2cc3c([nH]c4ccc(Br)cc43)oc-2c1O	16µM*	0%	7.9µM*	-3%	?	0%[10 µM]
COc1ccc2c(c1)c1ncnc(N3CCN(Cc4ccc5c(c4)OCO5)CC3)c1n2C	?	?	?	-4%	?	?
CC(=O)OCC1OC(C#Cc2ccccc2)C=CC1OC(C)=O (stereo not given)	·	·	-10%[13.5 µM]	·	·	?
COc1cc2c(cc1OC)C(c1ccc(-c3ccccc3Cl)o1)=NCC2	-21%	?	3%	?	-13%	-40%
COc1ccc(Cc2nnc(SCC(=O)NCc3ccco3)o2)cc1	20µM*	-4%	?	5%	0%	5%[10 µM]

Assay outcomes (PubChem)
